M1 ag = human M1 muscarinic receptor agonists, primary screen, Fluo-8 calcium fluorescence, CHO-K1 cells, HTS; Muscarinic acetylcholine receptor M1 (Homo sapiens), P11229; actives 0.33% (n = 360,000); activation, % at 3 µM; CHO-K1 hM1, agonist mode; 0% DMSO, 100% acetylcholine EC100;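 active = activation above the run's mean compound activation plus 3 SD, cut at about 16% in these data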;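 note: peak over basal fluorescence ratio within a 140 s kinetic read after compound addition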
Target sequence (P11229 whole entry, looked up): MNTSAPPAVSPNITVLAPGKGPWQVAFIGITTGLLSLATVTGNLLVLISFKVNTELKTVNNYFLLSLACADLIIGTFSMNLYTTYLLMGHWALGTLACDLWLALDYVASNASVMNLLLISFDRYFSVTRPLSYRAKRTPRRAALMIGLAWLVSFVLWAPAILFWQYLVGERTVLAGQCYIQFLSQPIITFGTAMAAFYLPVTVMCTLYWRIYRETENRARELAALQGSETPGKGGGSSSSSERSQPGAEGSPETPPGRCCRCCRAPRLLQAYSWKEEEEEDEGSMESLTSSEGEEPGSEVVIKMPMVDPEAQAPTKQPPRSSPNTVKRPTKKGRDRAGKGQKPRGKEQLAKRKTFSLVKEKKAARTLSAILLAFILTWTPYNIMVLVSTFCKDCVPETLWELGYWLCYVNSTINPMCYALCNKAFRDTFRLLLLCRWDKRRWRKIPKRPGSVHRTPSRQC
CHRM1 PAM = human M1 muscarinic receptor positive allosteric modulators, primary screen, CHO-K1 cells, Fluo-8 calcium fluorescence, 1536-well; CHO-K1 hM1, ACh EC20; 0% = ACh EC20, 100% = maximal ACh; actives 0.088% (n = 360,000); AID 588819, 2011; Muscarinic acetylcholine receptor M1 (Homo sapiens), P11229; activation, % at 3 µM; in the data active = activation above about 19%, passing the limit was not always enough
M1 antag = human M1 muscarinic receptor antagonists, primary screen, CHO-K1 cells, Fluo-8 calcium fluorescence, 1536-well. CHO-K1 hM1, ACh EC80 antagonist. inhibition, % at 3 µM. actives 1.3% (n = 360,000). AID 588852, 2011;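 active = percent inhibition above its own plate's cutoff, namely the mean of that plate's compound wells plus 3 SD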;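 note: peak over basal fluorescence ratio during 140 s after agonist addition; 0% = ACh EC80 plus DMSO and 100% = DMSO alone without agonist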
CHO-K1 Ca PAM = nonselective calcium activators in parental CHO-K1 cells, primary screen, counter-screen for M1 PAM project, cell-based, Fluo-8 calcium fluorescence, full deck, 1536-well; ATP EC20; 0% at ATP EC20, 100% at ATP max; activation, % at 3 µM; actives 0.02% (n = 360,000); AID 602247, 2012;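 active = activation above the run cutoff, the mean activation of all test compounds plus 3 SD, cut at about 40% in these data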;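 note: peak over basal fluorescence ratio in a 140 s read after ATP addition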
CHO-K1 Ca antag = nonselective inhibitor or artifact in parental CHO-K1 cells; ATP-induced calcium, Fluo-8 fluorescence; inhibition, % at 3 µM; actives 0.6% (n = 360,000);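 active = inhibition above a per-plate cutoff, the plate's mean sample inhibition plus 3 SD, cut at about 24% in these data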;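 note: 0% = DMSO plus EC80 ATP and 100% = DMSO alone without ATP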
M1 ag parental = counter-screen for M1 agonists: effect in parental CHO-K1 cells; Fluo-8 calcium fluorescence; scaled to maximal ATP response, vehicle zero; actives 0.48% (n = 360,000); activation, % at 3 µM; in the data active = activation above about 15%;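 note: untransfected CHO-K1 host cells lacking M1 receptor as counterscreen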
Active calls of the source: *. This is a sample that favours compounds with a hit; in the whole collection about 2.4% have one here.

SMILES | M1 ag | CHRM1 PAM | M1 antag | CHO-K1 Ca PAM | CHO-K1 Ca antag | M1 ag parental
CCN(CC)C1CCN(C(=O)c2cc(COc3ccc(-n4cncn4)cc3)on2)C1 (configuration not stated) | 14.5 | -8.4 | 42.2* | 5.8 | -0.1 | 0.2
C[C@@H]1CN([C@H](C)CO)C(=O)CCCn2nncc2CO[C@H]1CN(C)Cc1ccc(-c2ccccc2)cc1 | -11.2 | -6.0 | -1.4 | -11.0 | 9.6 | -0.2
S=C(NCc1ccc(Cl)cc1)Nc1ccccc1 | -3.2 | -7.7 | 2.4 | 10.2 | 1.1 | 8.6
CCCCNc1cc(C)nc(NCc2ccccc2)n1 | 2.9 | -9.8 | 30.0* | -0.4 | 25.9* | 9.5
COc1ccc(C(=O)OCC(=O)NCCc2ccc(F)cc2)cc1S(=O)(=O)N1CCOCC1 | -5.5 | -7.2 | 33.4* | -6.3 | -10.8 | 0.2
CCOC(=O)C1CCCN(S(=O)(=O)c2cnc(Cl)c(Br)c2)C1 (configuration not stated) | -2.8 | 10.4 | -10.2 | 15.7 | -14.2 | -0.3
Cc1[nH]n(C(N)=S)c(=O)c1N=Nc1cccc([N+](=O)[O-])c1C | 8.1 | 6.3 | -0.3 | -2.5 | 9.8 | 25.8*
C=CCC(O)(CCN1CCCCC1)c1ccccc1 (configuration not stated) | -4.7 | -22.5 | 98.2* | 6.9 | -13.5 | 0.1
COc1ccc(C(=O)Nc2nnc(S(=O)(=O)N3CCOCC3)s2)cc1 | -1.1 | 6.9 | -9.7 | 18.8 | -12.4 | 1.1
Cc1cc(NC(=O)CSc2nc(C)c(C)c(=O)[nH]2)no1 | -0.5 | 1.8 | 0.0 | 2.6 | -3.6 | -0.2
CCOC(=O)N1CCN(C(=O)c2ccc3c(=O)n(CCC4=CCCCC4)c(=O)[nH]c3c2)CC1 | -5.0 | -22.6 | 66.2* | -4.3 | 6.0 | 0.8
CCCCNC(=O)C1(C)CCCCN1CC(=O)c1ccc(OC)cc1 (configuration not stated) | -7.1 | 1.1 | -6.9 | 8.2 | -3.3 | 0.3
Cc1cccc(N2CCN(Cc3cn(C)nc3-c3ccccc3F)CC2)n1 | -9.3 | -8.1 | 10.5 | 20.7 | -7.4 | 0.9
O=C(COc1ccccc1)Nc1ccncc1 | 0.2 | 5.5 | -4.9 | 9.2 | -8.1 | 2.9
O=C(C[n+]1cc(-c2ccc(Cl)cc2)n2c1CCC2)Nc1nc(-c2ccc(F)cc2)cs1 | -5.4 | 3.7 | -1.0 | 12.1 | 4.1 | 18.0*
CC(C)CN1CCC(=O)N(CCOc2ccccc2)CC1 | 1.7 | -2.8 | 15.4 | -16.8 | 4.5 | 0.1
CC1CCN(S(=O)(=O)c2cc(C(=O)N3CCN(c4ccccc4)CC3)ccc2Br)CC1 | -3.4 | -14.7 | 23.4 | -1.7 | 20.7 | 7.0
CCOC(=O)c1cnc(Cc2ccccc2)[nH]c1=O | -9.6 | -9.0 | 25.1* | -8.2 | -14.2 | 0.5
Cc1ccccc1NC(=O)COC(=O)c1ccc(S(=O)(=O)N2CCCC2)cc1 | -7.2 | 8.1 | -6.0 | 9.3 | -10.9 | 0.6
O=C1/C(=C/c2cccs2)SC(=S)N1CCCC(=O)N(CCO)c1ccccc1 | -0.3 | 6.8 | 1.8 | -15.7 | 6.8 | 0.5
Cc1cccc[n+]1CC(=O)c1ccc(Cl)cc1 | -9.7 | 11.2 | -25.2 | -10.6 | 6.1 | 0.2
O=S1(=O)CC(N2CCN(CCO)CC2)CN1Cc1cn(Cc2ccccc2C(F)(F)F)nn1 (configuration not stated) | -7.0 | 3.8 | -2.6 | 2.2 | 7.5 | 0.2
S=C(Nc1ccc(Cl)c(Cl)c1)NC1CCN(Cc2ccccc2)CC1 | 17.2* | 10.8 | 6.0 | 13.9 | 23.9* | 12.1
Cc1ccc(NC(=O)c2cc([N+](=O)[O-])ccc2N2CCOCC2)cc1C | -4.8 | 6.8 | -5.4 | -13.1 | 8.4 | -0.3
Cc1c(O)ccc(/C=N/Nc2nc(-c3cccnc3)nc3ccccc23)c1O | 0.6 | -8.2 | 31.9* | 3.7 | -1.3 | 6.3
SMILES | M1 ag | CHRM1 PAM | M1 antag | CHO-K1 Ca PAM | CHO-K1 Ca antag | M1 ag parental
Cc1cc(C)n(CCC(=O)N2CCCC(Nc3ccc(F)cc3)C2)n1 (configuration not stated) | -3.7 | -1.1 | 4.9 | -3.7 | -3.6 | 0.0
CC(C)(C)OC(=O)NC1CC2CCCC(C1)N2Cc1ccccc1 (configuration not stated) | -8.7 | -30.3 | 98.5* | 13.2 | -12.8 | 0.3
CC(C)(C)NC(=O)CN(Cc1cccs1)C(=O)CCN1CCc2ccccc21 | -9.4 | 0.4 | -3.6 | -13.1 | 16.6 | 1.6
Nc1ccn([C@@H]2O[C@H](CNC(=O)[C@@H](Cc3cn(COCc4ccccc4)cn3)NC=O)[C@@H](O)[C@H]2O)c(=O)n1 | -1.7 | -1.4 | 2.2 | -4.3 | 0.9 | 0.1
C=CCN(c1ccccc1OC)S(=O)(=O)c1cccc(C(=O)NCC(c2ccc(OC)cc2)N2CCCC2)c1 (configuration not stated) | -8.5 | -23.8 | 34.2* | -2.5 | -12.5 | 0.7
CN(C)CC(O)COc1cc2ccccc2cc1C(=O)N1CCCCC1 (configuration not stated) | 10.5 | -5.9 | 33.3* | 16.8 | 0.5 | 4.9
COc1ccccc1C(CNC(=O)c1cccc(S(=O)(=O)Nc2ccc(C)cc2)c1)N(C)C (configuration not stated) | -5.4 | -24.2 | 98.7* | -4.5 | -8.2 | 0.9
O=C(Nc1ccccc1)Nc1ccc(Cl)c([N+](=O)[O-])c1 | 2.4 | -6.6 | 18.9 | 2.5 | 19.1 | 16.7*
CC1CCCN(CCCNC(=O)c2ccc3c(c2)N(Cc2cccc(Cl)c2)C(=O)c2ccccc2S3=O)C1 (configuration not stated) | -6.3 | -27.4 | 40.2* | -3.0 | 17.2 | 0.4
O=C(CN1C(=O)NC2(CCCC2)C1=O)Nc1cc(Cl)ccc1N1CCOCC1 | -1.2 | 6.0 | -16.2 | 9.0 | -3.7 | 6.8
COc1cc(N/C(=N/S(=O)(=O)c2ccccc2)c2ccccc2)ncn1 | -2.9 | -1.4 | 7.5 | -6.0 | 25.0* | -0.3
O=C1COc2ccc(S(=O)(=O)CCC(=O)N3CCN(c4cccc(C(F)(F)F)c4)CC3)cc2N1 | 2.7 | -8.9 | 31.9 | 7.1 | 17.2 | 17.0*
O=C(Nc1ccc(Cl)c(C(F)(F)F)c1)[C@@H]1CC=C[C@@H]2CCN(C3CC3)C(=O)[C@@H]21 | -8.1 | 5.9 | -4.0 | 47.4* | -2.7 | -0.3
CC(C)(C)C(=O)NC(=S)Nc1sc2c(c1C(N)=O)CCC2 | -2.7 | 2.9 | 2.3 | -12.9 | 4.0 | -0.1
O=C1NC(=S)SC1=Cc1ccccc1Cl | 0.2 | -2.4 | -0.3 | 0.3 | -17.7 | 7.7
CC(C)(CO)NC(=O)Nc1ccc(Cl)c(Cl)c1 | 2.7 | 5.3 | 2.6 | -1.9 | 10.9 | 1.3
C(=C\c1ccccc1)/CN1CCN(C(c2ccnc3ccccc23)c2nnnn2C2CCCCC2)CC1 (configuration not stated) | -7.2 | -25.7 | 17.1 | 14.9 | -20.3 | -0.1
Cc1cc(Br)ccc1OCCCCN1CCC(C)CC1 | -11.3 | -26.6 | 52.9* | -2.4 | 4.9 | 2.5
